The entries come from a sample that favours hits as a whole.
Cruzain inh Det: blocks cruzain activity in presence of Triton detergent; Potency, µM, most hits filed as inhibitors; P25779; 0.43% of 200,000 active; purified cruzain, Z-FR-AMC fluorescence, 0.01% Triton; note: nearly all actives have a fitted effect of over 40% in size
Target sequence (P25779 123-467 limits assumed): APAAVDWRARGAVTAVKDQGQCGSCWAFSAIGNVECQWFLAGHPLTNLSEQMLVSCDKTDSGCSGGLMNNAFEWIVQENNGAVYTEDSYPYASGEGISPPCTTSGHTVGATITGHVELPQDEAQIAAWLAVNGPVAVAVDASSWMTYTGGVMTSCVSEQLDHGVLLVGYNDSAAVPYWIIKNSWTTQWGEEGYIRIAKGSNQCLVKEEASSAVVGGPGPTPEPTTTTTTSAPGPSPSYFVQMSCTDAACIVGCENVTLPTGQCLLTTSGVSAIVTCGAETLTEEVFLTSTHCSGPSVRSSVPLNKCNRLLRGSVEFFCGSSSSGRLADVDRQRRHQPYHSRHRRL
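In this qHTS format, compounds are incubated with 1.5 nM cruzain for 15 min at room temperature before 2 uM Z-FR-AMC is added. Release of AMC is followed at 360/450 nm, and progress is taken as the 60 s fluorescence difference.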
Cruzain inh noDet: cruzain (T. cruzi) inhibition without detergent | P25779 | purified cruzain, Z-FR-AMC fluorescence, no detergent | Potency, µM, hits mostly inhibitors | 2.3% of 200,000 active | AID 1476; note: nearly all actives have a fitted effect of over 40% in size
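Detergent-free condition (0.00005% Triton X-100) in acetate buffer pH 5.5 with DTT. 1.5 nM enzyme and compound were pre-mixed 15 min, then 2 uM Z-FR-AMC substrate added; reaction progress from fluorescence change between first and third reads (60 s).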
Giardia FBPA inh: blocks Giardia fructose-bisphosphate aldolase activity; purified Giardia FBPA; Potency, µM (doses to about 59.6 µM), actives largely listed as inhibitors; 0.71% of 290,000 active; note: nearly all actives have a fitted effect of over 55% in size
Target sequence (A8B2U2 whole entry, looked up): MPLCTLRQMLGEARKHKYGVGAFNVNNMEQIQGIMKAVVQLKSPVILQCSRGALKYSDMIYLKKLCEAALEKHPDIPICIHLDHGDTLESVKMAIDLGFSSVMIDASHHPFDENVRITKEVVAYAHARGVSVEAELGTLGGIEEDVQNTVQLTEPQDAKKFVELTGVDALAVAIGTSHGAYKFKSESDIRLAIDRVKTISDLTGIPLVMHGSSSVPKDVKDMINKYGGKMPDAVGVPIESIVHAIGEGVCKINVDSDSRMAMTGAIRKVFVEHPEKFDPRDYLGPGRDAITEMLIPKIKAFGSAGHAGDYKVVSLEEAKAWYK
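40 nM FBPA preincubated 10 min at RT with compound (up to 57.5 uM final), then substrate plus GAPDH/TPI/NAD/arsenate coupling and diaphorase/resazurin added. Fluorescence read after 20 min at RT, 525/598 nm.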
A number is an active result; – = inactive; ? = inconclusive; · = no result shown; ! = not active in a repeat; [ ] = dose if it differs, or a comment. Calls come from the whole dose curve; as a rule, active = well fitted curve in the direction sought with a large enough effect; inconclusive = small, poorly fitted or top-dose-only effect, or another doubt; inactive = no such curve, though single readings can be large; an effect the other way counts as inactive or inconclusive.

SMILES	Cruzain inh Det	Cruzain inh noDet	Giardia FBPA inh
COC(=O)c1ccccc1NC(=O)C1=CC(c2ccc(C)cc2)=NS(=O)(=O)N1C	–	?	·
CCSc1nnc(NC(=O)COc2ccc(Cl)cc2)s1	·	·	–
COc1ccccc1-n1c(C)cc(/C=C2/C(=N)N3C(=NC2=O)SN=C3S(C)(=O)=O)c1C	·	·	–
Cc1c(N=Cc2c(O)n(C)c(=O)[nH]c2=O)c(=O)n(-c2ccccc2)n1C	·	·	–
N#C/C(=C\c1ccc(-c2ccc([N+](=O)[O-])cc2Br)o1)C(=O)N1CCN(c2ccccc2)CC1	–	12.6µM	–
COc1cccc(C(=O)NCC(c2ccc(N(C)C)cc2)N2CCc3ccccc32)c1 (stereo not drawn)	–	?	·
Cc1c(C(=O)NCc2ccccc2Cl)sc2nc3n(c(=O)c12)CCCCC3	–	–	·
CN1CCN(c2ccc(Cl)cc2NC(=O)c2ccc(S(=O)(=O)N(C)C)cc2)CC1	–	–	–
Clc1cc2c(c(CSC3=NCN(CC4CC4)CN3)c1)OCOC2	–	–	·
CC(C)c1ccc(S(=O)(=O)NCc2nc3cccnc3n2Cc2ccc(F)cc2)cc1	–	–	·
COc1ccc(Cl)cc1C(=O)NNC(=S)NC(=O)c1cc(-c2ccccc2)nc2ccccc12	–	3.2µM	·
CCSc1nnc(NC(=O)COc2cccc3ccccc23)s1	–	13µM	–
N#Cc1nc(Nc2ccccc2)nc(NC2CCCCC2)n1	·	·	–
Cc1ccccc1CNC(=O)CCC(=O)N1CCSc2ccccc21	–	–	·
CS(=O)(=O)Nc1cccc(-c2cc(NCc3ccccc3)ncn2)c1	–	–	–
COc1ccc(NC(=O)COC(C)=O)cc1Cl	–	–	–
CCOC(=O)/C=C/C(=O)OCC(=O)Nc1ccc(OC)c(Cl)c1	13µM	16µM	–
CCc1nnc(NC(=O)c2ccc(N3C(=O)CCC3=O)cc2)s1	–	–	–
Cc1ccc(NC(=O)Nn2cnnc2)c(C)c1	·	·	–
Cc1ccc(-c2csc3ncnc(SCC(=O)c4ccc5c(c4)OCCO5)c23)cc1	–	10µM	–
Cc1ccc(S(=O)(=O)NC(=O)NCc2ccccc2)cc1	–	–	–
C(=C\c1nc(-c2ccccc2)oc1Nc1ccc2ccccc2c1)/c1ccccc1	–	25µM	–
C#CCCCO/N=C1/C[C@@H](O)[C@@H](O)[C@@H]2[C@@H]3C(=O)N(Cc4ccc5c(c4)OCO5)C(=O)[C@H]3CC[C@@H]12	·	·	–[12.9 µM]
c1ccc2sc(Nc3nc4cc5c(cc4s3)OCO5)nc2c1	–	25.1µM	–
COc1c(F)c(F)c(C(=O)Nc2ccc3oc(-c4ccncc4)nc3c2)c(F)c1F	–	?	–
SMILES	Cruzain inh Det	Cruzain inh noDet	Giardia FBPA inh
O=[N+]([O-])C1=CC=C2C(=NC3(CCCCC3)N2O)C1=NCCO	–	–	7.1µM
CC(C)(C)OC(=O)N1CCC(c2c(C(=O)NCc3cccc(Cl)c3)cnn2-c2ccc(F)cc2)CC1	–	–	·
COc1ccc(NC(=O)c2cccc(NC(=O)c3ccccc3)c2)cc1	·	·	–
COC(=O)c1ccc(CNC(=O)c2ccc(COc3ccccc3)cc2)cc1	–	10µM	–
CCOC(=O)c1oc2ccc(S(=O)(=O)n3nc(-c4cc(OC)cc(OC)c4)cc3N)cc2c1C	–	?	·
COc1ccc(S(=O)(=O)c2c(C(=O)c3ccc(C)c(C)c3)cnc3ccc(C)cc23)cc1	–	13µM	·
COc1ccc(NC(=O)CCC(=O)c2ccc(C(C)C)cc2)cc1	·	·	–
Oc1ccc(Cl)cc1N=Cc1sc2ccccc2c1Cl	·	·	–
COC(=O)COc1ccc2oc(-c3ccc(OC)cc3)cc(=O)c2c1	–	–	·
CCCCN(CCCC)S(=O)(=O)c1ccc(C(=O)Nc2nnc(COC)o2)cc1	–	?	–
COc1ccc(C2CC(O)(c3ccccc3)Oc3c(C)ccc(C(C)C)c32)cc1 (stereo not drawn)	·	·	–
CCN(CC)c1ccc(/C=N/NC(=O)c2ccc(O)cc2)cc1	–	–	–
CC(C)c1ccc(S(=O)(=O)c2cc3cc(Br)ccc3oc2=O)cc1	–	–	–
O=C(Nc1ccc(Cl)c(C(F)(F)F)c1)C(Cc1ccccc1)NS(=O)(=O)c1cccc2nsnc12 (stereo not drawn)	–	20µM	·
O=C(CSc1ccc(-c2ccco2)nn1)N1CCCC1	·	·	–
COC(=O)c1c(C)ccc2c(O)c3c(cc12)C(=O)c1c2c(cc(O)c1C3=O)[C@@]1(C)O[C@@](C)(O2)[C@@H](O)[C@H](N(C)C)[C@H]1O	–	–	·
CCOc1cc(CNC(=O)c2ccc3nc(C(C)C)oc3c2)cc(OCC)c1OCC	–	?	·
Cc1cccc(NC(=O)C2CCN(S(=O)(=O)c3ccc4[nH]c5c(c4c3)CCCCC5)CC2)c1	–	13µM	·
N#C/C(=C\c1ccncc1)c1nc2ccccc2[nH]1	·	·	–
COc1ccc(-c2cc(=Nc3c(C)n(C)n(-c4ccccc4)c3=O)c3ccccc3o2)cc1	·	·	–
CC(C)(C)c1ccc(-c2nc(SCCCOc3ccccc3)n3[nH]c(=O)cc3n2)cc1	–	12.6µM	·
O=C(OCc1ccc(F)cc1)c1ccc2c(c1)-c1ccccc1C2=O	–	–	·
N[C@@H](C(=O)N[C@@H]1C(=O)N2C(C(=O)O)=C(Cl)CS[C@H]12)c1ccccc1	–	–	20µM!
Cc1cccc(C(=O)Nc2ccc3oc(-c4ccncc4)nc3c2)c1	25µM	?	·
COc1ccc(C2CC(c3ccccc3)=NN2C(=O)COC(=O)c2cc(S(=O)(=O)N3CCOCC3)ccc2Cl)cc1 (stereo not drawn)	–	13µM	–
SMILES	Cruzain inh Det	Cruzain inh noDet	Giardia FBPA inh
COc1ccc2c(c1)-c1nc(NC(=O)c3ccc(OC)c(Br)c3)sc1CC2	–	10µM	·
O=C(NC(=S)Nc1cccc(Cl)c1N1CCCCC1)c1ccc2c(c1)OCCO2	–	13µM	–
Cc1cc(C)c2cc(CN(CCN3CCCC3)C(=O)Nc3ccc(F)cc3)c(=O)[nH]c2c1	–	?	?
Cc1ccc2ncc(C(=O)c3ccc(C)c(C)c3)c(S(=O)(=O)c3ccccc3)c2c1	–	–	·
Oc1ccc(Cc2cc(Cl)cc(Cl)c2O)cc1Cl	–	–	·
COc1ccc(CCn2c(C)cc(C(=O)CSc3nc(N)cc(=O)[nH]3)c2C)cc1	–	25µM	–
Cc1ccc(Cl)cc1N1CCN(C(=O)c2cccn2-c2nnc(N3CCCC3)s2)CC1	–	–	·
COc1ccccc1C1=Nn2c(nnc2-c2cccc(OC)c2OC)SC1	·	·	–
COC(=O)c1c(NC(=O)CS(=O)(=O)c2ccc(C)cc2)sc2c1CCCCC2	–	2.5µM	·

Screening data: PubChem, National Center for Advancing Translational Sciences (NCATS)
